# The supplement of paper PMC6658780
# Where a name gives a salt, the structure may show the parent alone. ± gives the standard deviation of the averaged measurements.
# What was measured:
# [1] = test system: Klebsiella pneumoniae KPC-119; assay: percent growth inhibition of drug alone vs DMSO control; higher = more growth inhibition; details: antibiotic (0.125x MIC): none (0.1% DMSO)
# [2] = test system: Klebsiella pneumoniae KPC-119; assay: percent growth inhibition of drug + antibiotic vs DMSO control; higher = more growth inhibition
# [3] = test system: Klebsiella pneumoniae NCTC-13439; assay: percent growth inhibition of drug alone vs DMSO control; higher = more growth inhibition; details: antibiotic (0.125x MIC): none (0.1% DMSO)
# [4] = test system: Klebsiella pneumoniae NCTC-13439; assay: percent growth inhibition of drug + antibiotic vs DMSO control; higher = more growth inhibition
# [5] = antibiotic (0.125x MIC): colistin, 7 µM
# [6] = antibiotic (0.125x MIC): colistin, 20 µM
# [7] = antibiotic (0.125x MIC): ciprofloxacin, 7 µM
# [8] = antibiotic (0.125x MIC): ciprofloxacin, 20 µM
# [9] = antibiotic (0.125x MIC): tigecycline, 7 µM
# [10] = antibiotic (0.125x MIC): tigecycline, 20 µM
# [11] = antibiotic (0.125x MIC): gentamicin, 7 µM
# [12] = antibiotic (0.125x MIC): gentamicin, 20 µM
# [13] = antibiotic (0.125x MIC): meropenem, 20 µM
smiles,measurement,setting,value
CC1CCc2c(N3CCC(O)CC3)c(F)cc3c(=O)c(C(=O)O)cn1c23 (stereo not given) [Nadifloxacin],percent growth inhibition of drug alone,[1]; 7 µM,6.2 ± 4.4%
same,percent growth inhibition of drug alone,[1]; 20 µM,36 ± 4.7%
same,percent growth inhibition,[2]; [5],82.4 ± 20%
same,percent growth inhibition,[2]; [6],98.1 ± 1.5%
NC1CCN(c2c(F)cc3c(=O)c(C(=O)O)cn(C4CC4)c3c2Cl)C1 (stereo not given) [Clinafloxacin],percent growth inhibition of drug alone,[3]; 7 µM,13.5 ± 8.8%
same,percent growth inhibition,[4]; [7],13.8 ± 8.5%
same,percent growth inhibition,[4]; [8],93.36 ± 0.75%
same,percent growth inhibition,[4]; [9],14.4 ± 11%
same,percent growth inhibition,[4]; [10],96.8 ± 4.4%
COc1c(N2C[C@@H]3CCCN[C@@H]3C2)c(F)cc2c(=O)c(C(=O)O)cn(C3CC3)c12 [Moxifloxacin],percent growth inhibition of drug alone,[3]; 7 µM,12.5 ± 0.24%
same,percent growth inhibition,[4]; [7],25.8 ± 7.3%
same,percent growth inhibition,[4]; [8],99.24 ± 0.54%
same,percent growth inhibition,[4]; [9],14.4 ± 14%
same,percent growth inhibition,[4]; [10],99.69 ± 0.6%
C=CC1=C(C(=O)O)N2C(=O)[C@@H](NC(=O)/C(=N\OCC(=O)O)c3csc(N)n3)[C@H]2SC1 [Cefixime],percent growth inhibition of drug alone,[1]; 7 µM,9.48 ± 2.4%
same,percent growth inhibition of drug alone,[1]; 20 µM,44.3 ± 4.2%
same,percent growth inhibition,[2]; [5],9.79 ± 12%
same,percent growth inhibition,[2]; [6],97.8 ± 1.9%
same,percent growth inhibition,[2]; [11],29.8 ± 2%
same,percent growth inhibition,[2]; [12],97.5 ± 3.4%
C[C@H]1c2cccc(O)c2C(=O)C2=C(O)[C@]3(O)C(=O)C(C(N)=O)=C(O)[C@@H](N(C)C)[C@@H]3[C@@H](O)[C@@H]21 [Doxycycline hydrochloride],percent growth inhibition of drug alone,[1]; 7 µM,15.8 ± 3%
same,percent growth inhibition of drug alone,[1]; 20 µM,35.7 ± 5.2%
same,percent growth inhibition,[2]; [5],42.8 ± 2.2%
same,percent growth inhibition,[2]; [6],91.4 ± 2.1%
C[C@H](N)[C@H](O)c1cccc(O)c1 [Metaraminol bitartrate],percent growth inhibition of drug alone,[3]; 7 µM,-7.73 ± 11%
same,percent growth inhibition of drug alone,[3]; 20 µM,-0.507 ± 15%
same,percent growth inhibition,[4]; [9],8.48 ± 9.5%
same,percent growth inhibition,[4]; [10],-12.7 ± 7%
COc1cc(C)nc(-n2nc(C)cc2OC)n1 [Epirizole],percent growth inhibition of drug alone,[1]; 7 µM,-1.76 ± 0.66%
same,percent growth inhibition of drug alone,[1]; 20 µM,-0.885 ± 4.3%
same,percent growth inhibition,[2]; [5],55.5 ± 7.9%
same,percent growth inhibition,[2]; [6],-4.39 ± 3.8%
O=C(OCC(O)CO)c1ccccc1Nc1ccnc2cc(Cl)ccc12 (stereo not given) [Glafenine hydrochloride],percent growth inhibition of drug alone,[3]; 7 µM,-9.8 ± 14%
same,percent growth inhibition of drug alone,[3]; 20 µM,3.73 ± 17%
same,percent growth inhibition,[4]; [7],6.41 ± 16%
same,percent growth inhibition,[4]; [8],5.01 ± 4.3%
O=C1NCN(c2ccccc2)C12CCN(CCCC(c1ccc(F)cc1)c1ccc(F)cc1)CC2 [Fluspirilen],percent growth inhibition of drug alone,[1]; 7 µM,-0.668 ± 2.3%
same,percent growth inhibition of drug alone,[1]; 20 µM,-1.04 ± 3.2%
same,percent growth inhibition,[2]; [5],4.99 ± 4%
same,percent growth inhibition,[2]; [6],96.4 ± 1.1%
NC(=O)N/N=C/c1ccc([N+](=O)[O-])o1 [Nitrofural],percent growth inhibition of drug alone,[3]; 7 µM,-7.28 ± 2%
same,percent growth inhibition of drug alone,[3]; 20 µM,11.8 ± 8.7%
same,percent growth inhibition,[4]; [7],10.1 ± 18%
same,percent growth inhibition,[4]; [8],16.3 ± 2.7%
C#C[C@]1(OC(C)=O)CC[C@H]2[C@@H]3CCC4=CC(=NO)CC[C@@H]4[C@H]3CC[C@@]21CC (mixture of isomers) [Norgestimate],percent growth inhibition of drug alone,[3]; 7 µM,-4.1 ± 1.3%
same,percent growth inhibition of drug alone,[3]; 20 µM,-14.2 ± 4.9%
same,percent growth inhibition,[4]; [7],-7.59 ± 3.1%
same,percent growth inhibition,[4]; [8],4.4 ± 13%
Cc1c(F)c(N2CCNC(C)C2)cc2c1c(=O)c(C(=O)O)cn2C1CC1 (stereo not given) [Grepafloxacin],percent growth inhibition of drug alone,[3]; 7 µM,13 ± 6.5%
same,percent growth inhibition of drug alone,[3]; 20 µM,23.5 ± 9.9%
same,percent growth inhibition,[4]; [7],18.9 ± 3.6%
same,percent growth inhibition,[4]; [8],51.2 ± 18%
same,percent growth inhibition,[4]; [9],7.09 ± 6.5%
CC1COc2c(N3CCN(C)CC3)c(F)cc3c(=O)c(C(=O)O)cn1c23 (stereo not given) [Ofloxacin],percent growth inhibition of drug alone,[1]; 7 µM,47.1 ± 5%
same,percent growth inhibition of drug alone,[1]; 20 µM,97.47 ± 0.25%
same,percent growth inhibition,[2]; [5],98.02 ± 0.8%
same,percent growth inhibition,[2]; [6],97.8 ± 1.4%
same,percent growth inhibition,[2]; [11],99.97 ± 0.11%
same,percent growth inhibition,[2]; [12],99.953 ± 0.055%
same,percent growth inhibition,"[2]; antibiotic (0.125x MIC): meropenem, 7 µM",96.7 ± 3.1%
same,percent growth inhibition,[2]; [13],99.92 ± 0.12%
CC(=O)CCCCn1c(=O)c2c(ncn2C)n(C)c1=O [Pentoxifylline],percent growth inhibition of drug alone,[3]; 20 µM,2.73 ± 3.2%
same,percent growth inhibition,[4]; [7],2.24 ± 1.5%
same,percent growth inhibition,[4]; [8],5.4 ± 5.5%
same,percent growth inhibition,[4]; [9],1.34 ± 3.2%
same,percent growth inhibition,[4]; [10],4.32 ± 0.75%
NC1CCN(c2nc3c(cc2F)c(=O)c(C(=O)O)cn3-c2ccc(F)cc2F)C1 (stereo not given) [Tosufloxacin hydrochloride],percent growth inhibition of drug alone,[3]; 7 µM,56.5 ± 19%
same,percent growth inhibition of drug alone,[3]; 20 µM,99.38 ± 0.74%
same,percent growth inhibition,[4]; [7],88.1 ± 8.8%
same,percent growth inhibition,[4]; [8],99.03 ± 0.4%
NCC[C@H](O)C(=O)N[C@@H]1C[C@H](N)[C@@H](O[C@H]2O[C@H](CN)[C@@H](O)[C@H](O)[C@H]2O)[C@H](O)[C@H]1O[C@H]1O[C@H](CO)[C@@H](O)[C@H](N)[C@H]1O [Amikacin hydrate],percent growth inhibition of drug alone,[1]; 7 µM,3.37 ± 0.38%
same,percent growth inhibition of drug alone,[1]; 20 µM,39.8 ± 0.7%
same,percent growth inhibition,[2]; [5],38.9 ± 2.6%
same,percent growth inhibition,[2]; [6],92.29 ± 0.57%
same,percent growth inhibition,[2]; [11],30.1 ± 9.4%
same,percent growth inhibition,[2]; [12],99.83 ± 0.21%
same,percent growth inhibition,[2]; [13],99.71 ± 0.1%
Nc1nc(/C(=C/CC(=O)O)C(=O)N[C@@H]2C(=O)N3C(C(=O)O)=CCS[C@H]23)cs1 [Ceftibuten],percent growth inhibition of drug alone,[1]; 7 µM,38.6 ± 4.3%
same,percent growth inhibition,[2]; [12],99.37 ± 0.26%
same,percent growth inhibition,[2]; [13],94.5 ± 4.1%
